In PubChem BioAssay (NCATS):
Inconclusive results are not listed. Calls of active or inactive are those of the source. Unless noted, calls follow the shape of the dose curve; as a rule, active = well fitted curve in either direction with a large enough effect (not every such curve was filed as active); inconclusive = small, poorly fitted or top-dose-only effect, or another doubt; inactive = flat fitted curve, though single readings scatter.

Experiments:
[1] = target: Lysosomal acid glucosylceramidase (Homo sapiens) (UniProt P04062); experiment: Glucocerebrosidase-p2 (AID 348; in the data active = potency below about 10 µM; also: potency is read from the fitted curve at half-maximal effect); details: purified GBA, blue fluorogenic substrate, 40 min
Method in brief: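 Normal human glucocerebrosidase (0.2 nM) with blue fluorogenic substrate (80 uM final) in citrate/phosphate pH 5.9 with 10mM sodium taurocholate, 0.01% tween-20; 40 min RT, NaOH/glycine stop; fluorescence Ex 365/Em 440; AC50 from a titration from 0.6 nM upwards.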

[2] = AP1 Signaling Pathway (AID 357); details: ME-180 AP-1-bla reporter, EGF-induced, beta-lactamase ratio, 5 h; at 7.69 µM (top of the series) unless noted;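 also: ME-180 reporter cells stimulated with EGF at its EC50 level; % is scaled to controls: 0 for no effect and ±100 for the full control effect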
Method in brief: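 Read-out was the 460nm/530nm emission ratio (excitation 405nm) after CCF4 loading for 2.5 hours at room temperature. Cells carried an AP-1-driven beta-lactamase reporter, were stimulated with EC50 EGF plus compound for 5 hours, and AC50 values came from titrations.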

[3] = target: Cytochrome P450 1A2 (Homo sapiens) (UniProt P05177); experiment: p450-cyp1a2 (AID 410; calls by dose curve; also: potency is read from the fitted curve at half-maximal effect;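 as to activity change, negative = inhibition: -100% = full effect of reference inhibitor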); details: recombinant CYP1A2, luciferin-ME demethylation, luminescence; series mostly up to 11.4 µM
Method in brief: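 Luminescent demethylation readout: Luciferin-ME (100uM, equal to Km) turned over by 20nM CYP1A2 for 60 min at room temperature after NADPH regeneration addition, following 10 min compound preincubation. Normalization used 57 uM furafylline as full inhibition.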

[4] = NFAT Signaling Pathway (AID 444); details: Jurkat NFAT-bla M1, carbachol, beta-lactamase ratio, 5 h; at 7.69 µM (top of the series) unless noted;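 also: carbachol stimulus at about its EC50 of 1 µM final; % is scaled to controls: 0 for no effect and ±100 for the full control effect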
Method in brief: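 Read-out: CCF4 FRET ratio (460 nm/530 nm) after 1 h RT dye loading, used for %activity and AC50 from titration series. Cells: Jurkat NFAT-β-lactamase/M1 line, treated with compound plus 1 uM carbachol for 5 h, 37 °C.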

[5] = target: Glucocorticoid receptor (Homo sapiens) (UniProt P04150); experiment: GR-GFP Redistribution (AID 450;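 active = compounds whose dose series gives a full or clear partial fitted curve of increased nuclear translocation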; also: potency is read from the fitted curve at half-maximal effect); details: U2OS GR-GFP nuclear translocation, laser cytometry, 2 h
[6] = target: Glucocorticoid receptor (Homo sapiens) (UniProt P04150); experiment: GR-EFC Redistribution (AID 451; calls by dose curve; also: potency is read from the fitted curve at half-maximal effect); details: CHO-K1 GR-EFC translocation, beta-gal luminescence, 2 h
Method in brief: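 Translocation of GR-ED fusion to nuclear EA restores b-gal, read by luminescence after 1 h room-temperature detection. Engineered CHO-K1 biosensor cells, 1,000/well, exposed 2 h at 37 C to titrations up to 46 uM final.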

[7] = target: 3',5'-cyclic-AMP phosphodiesterase 4B (Homo sapiens) (UniProt Q07343); experiment: qHTS Assay for Inhibitors of PDE-IV (AID 607; active = well fitted activation curve with a large enough effect in the main read-out, with a control signal flat, not every such curve was filed as active; also: % of control where 0% means no effect); details: HEK293 ACTOne CNG channel cells, membrane potential fluorescence; series mostly up to 22.9 µM
Method in brief: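 Live HEK293 cells with a modified cyclic nucleotide-gated (CNG) channel report intracellular cAMP via membrane-potential dye fluorescence (ex 535/em 590 nm). Endogenous PDE-IV was targeted. Compounds were tested at up to 22.9 uM final; RO 20-1724 100 uM served as control.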

[8] = target: Cytochrome P450 3A4 (Homo sapiens) (UniProt P08684); experiment: qHTS Assay for Inhibitors and Substrates of Cytochrome P450 3A4 (AID 884; active = well fitted curve in the direction sought with a large enough effect; an effect the other way counts as inactive or inconclusive; also: potency is read from the fitted curve at half-maximal effect; nearly all actives have a fitted effect of over 50% in size); details: recombinant CYP3A4, Luciferin-PPXE luminescence; series mostly up to 57.1 µM
Method in brief: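 Luminescent readout of luciferin produced by CYP3A4 (20 nM) dealkylation of Luciferin-PPXE, 25 uM (its KM). NADPH-driven reaction ran 60 min at RT after 10 min compound preincubation; data scaled to 57 uM ketoconazole as 100% inhibition.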

[9] = target: Cytochrome P450 3A4 (Homo sapiens) (UniProt P08684); experiment: qHTS Assay for Activators of Cytochrome P450 3A4 (AID 885; active = well fitted curve in the direction sought with a large enough effect; an effect the other way counts as inactive or inconclusive; also: nearly all actives have a fitted effect of over 65% in size); details: recombinant CYP3A4, Luciferin-PPXE luminescence, 60 min; series mostly up to 11.4 µM
Method in brief: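 Using 20nM recombinant human CYP3A4 in potassium phosphate (200mM), substrate Luciferin-PPXE at 25uM, luminescent luciferin detection followed a 60-min RT NADPH reaction; data scaled to 57 uM ketoconazole.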

[10] = target: Mitogen-activated protein kinase 10 (Mus musculus) (UniProt Q61831); experiment: JNK3 AlphaScreen Assay (AID 530); details: JNK3 lysate, c-Jun phosphorylation; series mostly up to 11.4 µM;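 also: kinase came from lysate of stimulated human HepG2 cells; signal reports phosphorylation of biotinylated GST-cJun 1-79 at Ser73 with 10 µM ATP; % is scaled to controls: 0 for no effect and ±100 for the full control effect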
Method in brief: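 qHTS titrations with 15 min compound pre-incubation before adding ATP (10 uM final). Read-out: AlphaScreen of Ser73-phosphorylated biotin-GST-cJun using HepG2 lysate JNK3 activated by IL-1β and TNFα.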

[11] = target: Cytochrome P450 2C9 (Homo sapiens) (UniProt P11712); experiment: qHTS Assay for Inhibitors and Substrates of Cytochrome P450 2C9 (AID 883; active = well fitted curve in the direction sought with a large enough effect; an effect the other way counts as inactive or inconclusive; also: nearly all actives have a fitted effect of over 60% in size; also: potency is read from the fitted curve at half-maximal effect); details: recombinant CYP2C9, luciferin-H luminescence, 60 min; series mostly up to 11.4 µM
Method in brief: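 Luminescent read-out of deoxyluciferin hydroxylation, normalized to 57uM sulphaphenazole (AC100). Reaction: 10nM enzyme, 100uM Luciferin-H (equal to KM), 25mM KPO4, 10 min compound preincubation, then 60 min with NADPH regeneration, both at 37C.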

[12] = target: Cytochrome P450 2C19 (Homo sapiens) (UniProt P33261); experiment: qHTS Assay for Inhibitors and Substrates of Cytochrome P450 2C19 (AID 899; active = well fitted curve in the direction sought with a large enough effect; an effect the other way counts as inactive or inconclusive; also: nearly all actives have a fitted effect of over 60% in size; also: potency is read from the fitted curve at half-maximal effect); details: recombinant CYP2C19, luciferin-H EGE luminescence; series mostly up to 11.4 µM
Method in brief: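 Luminescence readout of luciferin formed from 10uM Luciferin-H EGE (KM level) by 5 nM CYP2C19 in 50mM KPO4. 60 min NADPH-driven reaction at 37C after 10 min compound preincubation; data scaled to 57uM ketoconazole inhibition.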

[13] = qHTS Assay for Identification of Small Molecule Agonists for Hypoxia Response Element Signaling Pathway (AID 914; active = well fitted activation curve with a large enough effect in the signal ratio, with a control signal flat, not every such curve was filed as active; the % refers to the signal ratio; also: % of control where 0% means no effect); details: ME-180 HRE-bla reporter, beta-lactamase ratio, CoCl2, 17 h; activation: hits give high values
Method in brief: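 Compounds in a titration series were added to ME-180 reporter cells alongside an EC50 level of CoCl2. After 17 hours, beta-lactamase activity was read as the 460nm/530nm emission ratio of CCF4, giving AC50 values.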

[14] = Stat Signaling Pathway (AID 446); details: ME-180 (cervical carcinoma) SIE beta-lactamase reporter, IL-6 stimulated, 5 h; at 7.69 µM (top of the series) unless noted;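 also: ME-180 cervical cancer cells given 40 pM IL-6 alongside compound; SIE-controlled beta-lactamase reporter measured as 460/530 nm FRET emission ratio; % is scaled to controls: 0 for no effect and ±100 for the full control effect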
Method in brief: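 Overnight-plated ME-180 cells bearing a STAT Inducible Element beta-lactamase reporter; 5 h co-exposure to compound and 40 pM IL-6; values normalized to 300 pM IL-6 and 125 nM JAK inhibitor controls.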

Sequence of 3',5'-cyclic-AMP phosphodiesterase 4B (Homo sapiens) (Q07343 whole entry, looked up): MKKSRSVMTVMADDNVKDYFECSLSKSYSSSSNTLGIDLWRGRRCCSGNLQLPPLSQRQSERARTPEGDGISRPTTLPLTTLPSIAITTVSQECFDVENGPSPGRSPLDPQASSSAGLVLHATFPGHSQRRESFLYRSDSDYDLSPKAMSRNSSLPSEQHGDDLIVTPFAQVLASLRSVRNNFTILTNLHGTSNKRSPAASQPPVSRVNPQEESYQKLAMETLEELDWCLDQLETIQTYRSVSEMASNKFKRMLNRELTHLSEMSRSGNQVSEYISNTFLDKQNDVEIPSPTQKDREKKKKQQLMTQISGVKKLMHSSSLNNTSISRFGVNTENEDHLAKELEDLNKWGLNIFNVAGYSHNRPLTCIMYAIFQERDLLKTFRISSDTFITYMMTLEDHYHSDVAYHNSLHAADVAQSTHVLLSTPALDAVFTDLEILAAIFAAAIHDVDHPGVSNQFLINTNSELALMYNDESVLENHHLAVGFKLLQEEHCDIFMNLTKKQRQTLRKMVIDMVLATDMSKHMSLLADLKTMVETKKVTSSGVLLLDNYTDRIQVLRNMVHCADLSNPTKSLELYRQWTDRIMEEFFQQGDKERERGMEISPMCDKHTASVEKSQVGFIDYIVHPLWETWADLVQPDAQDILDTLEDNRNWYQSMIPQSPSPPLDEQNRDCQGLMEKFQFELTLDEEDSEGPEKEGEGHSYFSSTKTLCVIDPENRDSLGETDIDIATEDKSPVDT
Sequence of Cytochrome P450 2C19 (Homo sapiens) (P33261 whole entry, looked up): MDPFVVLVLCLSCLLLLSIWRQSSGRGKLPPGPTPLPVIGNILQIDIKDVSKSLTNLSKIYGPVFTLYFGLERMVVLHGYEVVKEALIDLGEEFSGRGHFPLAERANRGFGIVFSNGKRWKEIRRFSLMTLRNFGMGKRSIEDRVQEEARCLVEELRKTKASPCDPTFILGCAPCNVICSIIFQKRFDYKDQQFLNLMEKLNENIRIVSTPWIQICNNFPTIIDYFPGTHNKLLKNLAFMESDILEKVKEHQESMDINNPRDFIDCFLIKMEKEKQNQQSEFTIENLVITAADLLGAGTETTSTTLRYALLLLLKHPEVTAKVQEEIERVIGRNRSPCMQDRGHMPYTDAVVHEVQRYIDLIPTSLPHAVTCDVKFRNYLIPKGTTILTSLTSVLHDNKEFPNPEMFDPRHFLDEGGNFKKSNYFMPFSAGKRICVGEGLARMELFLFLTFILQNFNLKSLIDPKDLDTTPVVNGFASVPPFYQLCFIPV
Sequence of Cytochrome P450 3A4 (Homo sapiens) (P08684 whole entry, looked up): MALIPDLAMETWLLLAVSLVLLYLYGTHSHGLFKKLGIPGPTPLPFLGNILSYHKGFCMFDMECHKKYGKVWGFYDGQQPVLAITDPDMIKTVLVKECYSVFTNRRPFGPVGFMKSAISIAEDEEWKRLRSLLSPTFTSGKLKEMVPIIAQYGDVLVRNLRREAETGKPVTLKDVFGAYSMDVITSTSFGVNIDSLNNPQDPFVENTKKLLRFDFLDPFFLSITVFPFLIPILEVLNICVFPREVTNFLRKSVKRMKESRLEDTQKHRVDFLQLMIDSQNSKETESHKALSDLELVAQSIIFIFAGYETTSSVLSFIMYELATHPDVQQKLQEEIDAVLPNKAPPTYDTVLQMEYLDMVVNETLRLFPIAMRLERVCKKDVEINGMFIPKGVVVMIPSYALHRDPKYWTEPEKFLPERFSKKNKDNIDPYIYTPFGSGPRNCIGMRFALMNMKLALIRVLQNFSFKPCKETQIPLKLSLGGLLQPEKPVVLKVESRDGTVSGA
Sequence of Lysosomal acid glucosylceramidase (Homo sapiens) (P04062 whole entry, looked up): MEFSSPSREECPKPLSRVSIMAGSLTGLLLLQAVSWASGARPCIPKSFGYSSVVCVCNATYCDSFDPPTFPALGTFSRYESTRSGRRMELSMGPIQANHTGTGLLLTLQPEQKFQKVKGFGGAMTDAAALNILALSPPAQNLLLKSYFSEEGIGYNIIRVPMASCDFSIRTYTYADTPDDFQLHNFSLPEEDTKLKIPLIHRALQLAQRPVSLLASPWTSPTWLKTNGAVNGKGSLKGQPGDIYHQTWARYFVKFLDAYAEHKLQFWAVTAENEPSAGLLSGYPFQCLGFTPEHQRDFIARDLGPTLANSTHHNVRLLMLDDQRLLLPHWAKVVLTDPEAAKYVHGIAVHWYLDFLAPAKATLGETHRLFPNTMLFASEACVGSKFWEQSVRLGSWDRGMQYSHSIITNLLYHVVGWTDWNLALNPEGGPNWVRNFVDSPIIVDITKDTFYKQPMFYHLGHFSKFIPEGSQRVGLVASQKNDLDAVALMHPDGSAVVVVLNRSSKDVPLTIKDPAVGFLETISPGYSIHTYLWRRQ
Sequence of Glucocorticoid receptor (Homo sapiens) (P04150 whole entry, looked up, the tested form may be a part): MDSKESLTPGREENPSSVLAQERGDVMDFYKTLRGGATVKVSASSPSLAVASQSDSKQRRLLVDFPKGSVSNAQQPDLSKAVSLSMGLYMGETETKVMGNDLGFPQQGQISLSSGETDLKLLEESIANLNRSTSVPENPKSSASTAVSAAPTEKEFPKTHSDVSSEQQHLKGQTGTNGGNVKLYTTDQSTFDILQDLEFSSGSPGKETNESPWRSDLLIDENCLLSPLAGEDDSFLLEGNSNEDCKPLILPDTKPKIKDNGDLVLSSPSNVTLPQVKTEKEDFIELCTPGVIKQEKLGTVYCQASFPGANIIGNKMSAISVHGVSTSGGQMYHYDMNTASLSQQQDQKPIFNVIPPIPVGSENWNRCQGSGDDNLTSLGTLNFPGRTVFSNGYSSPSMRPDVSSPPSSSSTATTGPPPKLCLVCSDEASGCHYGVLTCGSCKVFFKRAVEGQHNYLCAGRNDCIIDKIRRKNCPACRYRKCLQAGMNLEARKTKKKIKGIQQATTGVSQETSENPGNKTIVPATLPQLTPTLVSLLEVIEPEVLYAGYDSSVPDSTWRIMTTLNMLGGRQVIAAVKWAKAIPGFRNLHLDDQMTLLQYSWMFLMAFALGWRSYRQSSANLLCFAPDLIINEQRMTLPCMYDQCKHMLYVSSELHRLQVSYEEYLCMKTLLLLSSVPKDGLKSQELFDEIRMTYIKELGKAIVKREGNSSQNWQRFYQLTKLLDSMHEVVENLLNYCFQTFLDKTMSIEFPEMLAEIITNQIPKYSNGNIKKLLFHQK
Sequence of Cytochrome P450 1A2 (Homo sapiens) (P05177 whole entry, looked up): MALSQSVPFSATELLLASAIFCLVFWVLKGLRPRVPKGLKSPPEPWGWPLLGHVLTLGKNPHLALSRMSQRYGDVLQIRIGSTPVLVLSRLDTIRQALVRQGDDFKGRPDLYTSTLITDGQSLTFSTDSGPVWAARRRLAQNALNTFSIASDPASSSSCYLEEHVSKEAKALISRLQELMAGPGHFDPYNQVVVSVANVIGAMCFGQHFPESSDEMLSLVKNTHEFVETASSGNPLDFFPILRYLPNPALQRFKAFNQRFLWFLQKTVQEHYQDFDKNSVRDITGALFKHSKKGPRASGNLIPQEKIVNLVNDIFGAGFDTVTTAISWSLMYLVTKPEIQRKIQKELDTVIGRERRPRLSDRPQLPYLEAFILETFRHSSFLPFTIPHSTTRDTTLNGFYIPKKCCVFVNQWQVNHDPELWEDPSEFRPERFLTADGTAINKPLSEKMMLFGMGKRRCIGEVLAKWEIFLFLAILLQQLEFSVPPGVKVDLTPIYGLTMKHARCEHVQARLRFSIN
Sequence of Cytochrome P450 2C9 (Homo sapiens) (P11712 whole entry, looked up): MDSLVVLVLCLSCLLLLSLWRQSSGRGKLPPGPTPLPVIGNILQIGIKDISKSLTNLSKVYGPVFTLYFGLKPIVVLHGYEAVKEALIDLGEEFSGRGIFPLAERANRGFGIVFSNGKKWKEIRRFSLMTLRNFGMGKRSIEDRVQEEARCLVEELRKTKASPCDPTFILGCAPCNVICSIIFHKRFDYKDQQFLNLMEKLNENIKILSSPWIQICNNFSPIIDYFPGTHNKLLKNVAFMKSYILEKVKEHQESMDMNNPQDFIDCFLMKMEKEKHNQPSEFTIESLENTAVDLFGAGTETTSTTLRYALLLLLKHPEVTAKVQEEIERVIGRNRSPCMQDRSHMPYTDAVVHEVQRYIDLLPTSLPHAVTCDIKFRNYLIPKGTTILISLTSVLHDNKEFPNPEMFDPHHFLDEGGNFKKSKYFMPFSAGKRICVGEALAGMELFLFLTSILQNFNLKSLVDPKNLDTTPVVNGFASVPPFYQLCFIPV

Cn1c(Sc2ccc(-c3cccnc3)n2C)ccc1-c1cccnc1
active: Potency [3] 0.398 µM | Potency [8] 0.631 µM
inactive: Potency [1] > 11.4 µM | activity change, negative = inhibition [2] 1.8% | activity change, negative = inhibition [4] -29.9% | Potency [5] > 46 µM | Potency [6] > 9.22 µM | Potency [7] | Potency [9]

O=c1cnc2cnc(Oc3ccccc3)nc2n1CCc1ccccc1
active: Potency [3] 3.16 µM | Potency [11] 3.16 µM | Potency [12] 6.31 µM
inactive: Potency [1] > 11.4 µM | activity change, negative = inhibition [2] 6.02% | activity change, negative = inhibition [4] -28.7% | Potency [5] > 9.22 µM | Potency [6] > 46 µM | Potency [10]

Cc1cc(SCC(=O)c2ccc(Br)cc2)cc(C)[o+]1
inactive: Potency [1] > 11.4 µM | activity change, negative = inhibition [2] -6.95% | activity change, negative = inhibition [4] 27.1% | Potency [5] > 46 µM | Potency [6] > 9.22 µM | Potency [10] | Potency [7] | activation [13] 15.2%
active: Potency [3] 3.98 µM

O=c1c[n+](CCCC[n+]2cc(=O)o[nH]2)[nH]o1
inactive: Potency [1] > 11.4 µM | activity change, negative = inhibition [2] 4.96% | Potency [3] | activity change, negative = inhibition [4] -11% | Potency [5] > 46 µM | Potency [6] > 9.22 µM | Potency [7] | Potency [12]

COCCn1c(=O)c(-c2ccccc2)nc2cnc(Nc3ccccc3)nc21
inactive: Potency [1] > 11.4 µM | activity change, negative = inhibition [2] -24.1% | activity change, negative = inhibition [4] 10.4% | Potency [5] > 9.22 µM | Potency [6] > 46 µM | Potency [9]
active: Potency [3] 5.01 µM

C[C@@H]1c2ccccc2Cn2cc3c(c21)C(=O)c1cccc(OP(=O)(O)OCc2ccccc2)c1C3=O
inactive: Potency [1] > 11.4 µM | activity change, negative = inhibition [2] -3.62% | activity, negative = inhibition [14] -19.6% | Potency [5] > 46 µM | Potency [6] > 9.22 µM | Potency [10] | Potency [7]
active: Potency [3] 3.16 µM

C/C(C[n+]1ccccc1)=N\N=C(N)N
inactive: Potency [1] > 11.4 µM | activity change, negative = inhibition [2] 1.19% | Potency [3] | activity change, negative = inhibition [4] -14.3% | Potency [5] > 46 µM | Potency [6] > 9.22 µM | Potency [10] | Potency [7] | Potency [11] | activation [13] 3.43%

O=C(O)[C@@H](O)[C@@H](O)[C@@H](O)[C@@H](O)c1nc2ccccc2s1
active: Potency [3] 3.98 µM | Potency [12] 3.16 µM
inactive: Potency [1] > 11.4 µM | activity change, negative = inhibition [2] 11.6% | activity change, negative = inhibition [4] -1.53% | Potency [5] > 46 µM | Potency [6] > 9.22 µM | Potency [10] | Potency [7]
